Measurements: PubChem BioAssay

target: Alpha-bungarotoxin (Bungarus multicinctus) (UniProt P60615); experiment: alpha-bungarotoxin binders on microarray, profiling panel, artefact control for SMM control protein annotation, biochemical, small-molecule microarray, Alexa647 label, 635/667 nm fluorescence (AID 1117); details: alpha-BTX-A647 binding fluorescence, higher = more signal
Sequence (P60615 whole entry, looked up): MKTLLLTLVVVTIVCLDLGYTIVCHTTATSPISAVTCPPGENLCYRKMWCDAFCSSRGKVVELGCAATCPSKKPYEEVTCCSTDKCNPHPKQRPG

For `C=CC[C@]1(C(=O)NCCCOC)N=C(c2ccc(OCCCO)cc2)O[C@H]1c1ccccc1`, which composite z-score is on record?
The composite z-score was -0.0901.

How did the composite z-score turn out when `CC1CC/C=C\[C@H]2OC34C=CCN(c5ccc(Cl)cc5)C(=O)[C@H]3N(CCCO)C(=O)[C@]4(C)C2C(=O)O1` (stereo partly drawn) was run?
Its composite z-score is -0.859.

How did the composite z-score turn out when `C=C(CC1([C@@H](NP(=O)(c2ccccc2)c2ccccc2)[C@H]2C[C@@H]2CCN(C(=O)OCC)S(=O)(=O)c2ccc(C)cc2)CC1)c1ccccc1` was run?
Its composite z-score is 0.749.

Which composite z-score does the source give for `COCC1=C([C@H](O)CCc2ccccc2)[C@H](CO)n2c(=O)n(-c3ccccc3)c(=O)n2C1` here?
The composite z-score was -0.349.

How did the composite z-score turn out when `COC(=O)c1ccc([C@H](NC(=O)c2ccccc2)[C@]2(C)C[C@H]2C2CCCCC2)cc1` was run?
The composite z-score was 1.09.

`COCCOC(=O)N1C(=O)[C@@]2(c3cc(C#CC4=CCCCC4)ccc31)[C@H](c1ccccc1OCCO)N1[C@H](c3ccccc3)[C@H](c3ccccc3)OC(=O)[C@H]1[C@@H]2C(N)=O` was tested. Which composite z-score did it give?
The composite z-score was 0.161.

Which composite z-score does the source give for `C=CCC(OC(C)=O)[C@@H]1[C@@H](N(Cc2cc3ccccc3o2)C(=O)Cc2ccc(OC)cc2)c2cc(OCCCO)ccc2N1C(=O)Cc1ccc2ccccc2c1` (stereo partly drawn) here?
The composite z-score was 0.615.

`COc1ccc([Si](C)(C)[C@H]2[C@H](CCO)O[C@@]3(C(=O)N(Cc4ccccc4)c4ccc(N(C=O)c5ccccc5)cc43)[C@@H]2C)cc1` was tested. Which composite z-score did it give?
Its composite z-score is 0.0701.

For `CC(C)CNC(=O)[C@@H]1c2ccccc2C(=O)N(Cc2ccccc2Cl)[C@H]1c1ccc(CO)cc1`, which composite z-score is on record?
The composite z-score was -1.39.

Which composite z-score does the source give for `CCCCNC(=O)c1ccc(C#C[Si](C)(C)C)c(OC(C)=O)c1` here?
The composite z-score was 0.25.

For `COc1cc2c(cc1O)C(c1ccc(CN3CCCC3)cc1)N(Cc1cccc(OC(F)(F)F)c1)CC2` (stereo not drawn), which composite z-score is on record?
Its composite z-score is 1.61.

For `C=CCOC(=O)[C@H]1[C@@H]2C(=O)O[C@@H](c3ccccc3)[C@@H](c3ccccc3)N2[C@@H](c2ccc(OCCOC(=O)[C@H]3C[C@H]4C(=O)NCC(=O)N4[C@H]3c3ccc(O)cc3)cc2)[C@]12C(=O)Nc1ccc(I)cc12`, which composite z-score is on record?
Its composite z-score is -0.303.

How did the composite z-score turn out when `NC(=O)N1C(=O)C2C(C1=O)C1C=C(CCCO)C2C(c2ccc(CN3CCCC3)cc2)N1Cc1cccc(OC(F)(F)F)c1` (stereo not drawn) was run?
Its composite z-score is 0.546.

`C=C(CCCC)C(=O)CC[C@H](OC(C)=O)c1ccccc1OCCO` was tested. Which composite z-score did it give?
Its composite z-score is -0.106.

Which composite z-score does the source give for `C=CCC(OC(C)=O)[C@@H]1[C@@H](N(Cc2cccc3ccccc23)C(=O)c2ccc(-c3ccccc3)cc2)c2cc(OCCCO)ccc2N1C(=O)c1ccc2ccccc2n1` (stereo partly drawn) here?
The composite z-score was -0.0098.

`COC(=O)[C@@]1(Cc2ccccc2)[C@@H]2[C@@H](CC(=O)[C@H]2CC(=O)C(=O)N(C)C)CN1C(=O)c1ccccc1` was tested. Which composite z-score did it give?
The composite z-score was 0.43.

`COCCOC(=O)N1C(=O)[C@@]2(c3cc(C#Cc4ccc(OC)cc4)ccc31)[C@H](C(=O)Nc1nc3ccccc3s1)[C@H]1C(=O)O[C@H](c3ccccc3)[C@H](c3ccccc3)N1[C@@H]2c1ccccc1OCCO` was tested. Which composite z-score did it give?
The composite z-score was 0.968.

How did the composite z-score turn out when `CCc1cccc(NC(=O)O[C@H]2[C@H](OC(=O)Nc3ccc4c(c3)OCO4)[C@H](OC(=O)Nc3ccc4c(c3)OCO4)[C@@H](OC)O[C@@H]2CO)c1` was run?
The composite z-score was 1.18.

For `C=C(COC)/C(=C/C[C@H](OC(=O)c1ccncc1)c1cccc(OCCO)c1)c1cnc2ccccc2c1`, which composite z-score is on record?
Its composite z-score is 3.02.

With `COCCn1c(C(=O)N2CCCC2)cc2c1C[C@H]1CN(C(=O)c3ccccc3)[C@@](Cc3ccccc3)(C(=O)OC)[C@@H]21` as the molecule, how does the composite z-score read?
Its composite z-score is 0.253.

Which composite z-score does the source give for `O=C1C2C=CC(C(O)C(c3ccccc3)c3ccccc3)N(Nc3ccccc3)C2C(=O)N1c1ccccc1` (stereo not drawn) here?
The composite z-score was 1.1.

For `Cc1ccc(S(=O)(=O)N2[C@@H](c3ccccc3)C(C(=O)O)=CC[C@H]2c2ccc(C#N)cc2)cc1`, which composite z-score is on record?
The composite z-score was 1.57.

Which composite z-score does the source give for `C=CCC(OC(C)=O)[C@@H]1[C@@H](N(Cc2cc3ccccc3o2)C(=O)c2ccc(-c3ccccc3)cc2)c2cc(OCCCO)ccc2N1C(=O)c1ccc2ccccc2n1` (stereo partly drawn) here?
The composite z-score was 0.113.
